This excerpt belongs to a sample that is enriched for hits.
Vaccinia mCherry: vaccinia inhibition (mCherry reporter) | Vaccinia virus mCherry reporter infection, fluorescence | Potency, µM (top dose mostly 36.5 µM), actives largely listed as inhibitors | hit rate 0.63% among 310,000 | AID 720579; calls by dose curve; tested in A549 cells; further: nearly all actives have a fitted effect of over 35% in size
Marburg entry inh: inhibitors of Marburg virus binding or cell entry. Marburg virus pseudotyped entry inhibition, cell reporter. Potency, µM (series often up to 37.8 µM), actives largely listed as inhibitors. hit rate 1.8% among 300,000. AID 540276; calls by dose curve; tested in HEK293 cells
Shiga inhibitor: inhibitors of Shiga toxin in Vero cells; Vero cells, Shiga toxin protein synthesis inhibition reporter; inhibition, % at 38.7 µM; hit rate 9.2% among 290,000; in the data active means inhibition mostly above about 28%, no sharp cut-off; inactive means mostly below about 43%
Vaccinia Venus: inhibitors of vaccinia virus (Venus reporter). AID 720580. Vaccinia virus Venus reporter expression, fluorescence. hit rate 0.46% among 330,000. Potency, µM (titrated, usually from 36.5 µM), hits mostly inhibitors; calls by dose curve; tested in A549 cells; further: nearly all actives have a fitted effect of over 30% in size
Cycloheximide cs: affects cycloheximide protein synthesis inhibition readout, counter-screen | AID 2314 | cell reporter, cycloheximide protein synthesis inhibition counterscreen | max response, % | hit rate 12% among 300,000; in the data active means max response mostly above about 13%, no sharp cut-off; inactive means mostly below about 14%; further: read at 38.3 µM for the half of the compounds with a filed dose
Lassa entry inh: Lassa virus entry inhibition | Lassa virus pseudotype entry inhibition, cell reporter | Potency, µM (top dose mostly 37.9 µM), hits mostly inhibitors | hit rate 1.2% among 300,000 | AID 540256; calls by dose curve; tested in HEK293 cells; further: nearly all actives have a fitted effect of over 50% in size
Large screens that a line does not name were inactive.

O=C(NCc1ccco1)c1ccc(-c2ccc(Cl)cc2)o1	Shiga inhibitor 78, Cycloheximide cs 37 (no result: Vaccinia mCherry, Marburg entry inh, Vaccinia Venus, Lassa entry inh)
c1ccc(-c2ccc(C3CCCN3)cc2)cc1 (stereo not given)	none (no result: Vaccinia mCherry, Marburg entry inh, Vaccinia Venus, Lassa entry inh)
O=C(Nc1cnc2ccccn2c1=O)c1ccc(F)cc1	Marburg entry inh inconclusive, Shiga inhibitor 58.0, Cycloheximide cs 32.6, Lassa entry inh inconclusive
S=C(NCCc1ccccc1)NCCc1ccccc1	Marburg entry inh inconclusive, Shiga inhibitor 57.1, Cycloheximide cs 50.6
O=C(NN=C1C2CC3CC(C2)CC1C3)c1ccccc1O	Vaccinia mCherry inconclusive, Cycloheximide cs 19.0 (no result: Lassa entry inh)
Cc1nnc2sc(-c3cccc(F)c3)nn2c1=O	Marburg entry inh inconclusive
COC(=O)c1c(-c2cccs2)csc1NC(=O)c1ccc(Br)cc1	Marburg entry inh inconclusive, Lassa entry inh inconclusive (no result: Shiga inhibitor, Cycloheximide cs)
Cc1ccc(NC(=O)c2ccccc2)cc1C	none (no result: Marburg entry inh, Shiga inhibitor, Cycloheximide cs, Lassa entry inh)
Cc1cccc(NC(=O)CSc2nc3ccccc3c(=O)n2C)c1	Marburg entry inh 7.08µM, Lassa entry inh inconclusive
Cc1cc(C)n2nc(C(=O)NNC(=O)c3ccc(Cl)cc3)nc2n1	Shiga inhibitor 34, Cycloheximide cs 31 (no result: Vaccinia mCherry, Marburg entry inh, Vaccinia Venus, Lassa entry inh)
CCOc1ccc(-c2nnc(Nc3ccc(OC)c(C(=O)N4CCCCC4)c3)c3ccccc23)cc1	none (no result: Vaccinia mCherry, Vaccinia Venus, Lassa entry inh)
Cc1ccc(C(=O)c2cn(Cc3ccc(Cl)cc3)c3nc(C)ccc3c2=O)cc1	Lassa entry inh inconclusive (no result: Shiga inhibitor, Cycloheximide cs)
Cn1cccc1/C=C1\SC(=O)N(c2ccccc2)C1=O	Shiga inhibitor 63, Cycloheximide cs 52
O=C(COc1ccc(Br)cc1)N1CCC(c2ccccc2)C1 (stereo not given)	Cycloheximide cs 23 (no result: Vaccinia mCherry)
O=c1onc(-c2ccccc2)n1-c1cc(Cl)cc(Cl)c1	none (no result: Shiga inhibitor, Cycloheximide cs)
OC(c1ccc2c(c1)CN(Cc1c[nH]c3ccccc13)CCO2)c1ccccn1 (stereo not given)	none (no result: Marburg entry inh, Shiga inhibitor, Cycloheximide cs, Lassa entry inh)
CC(C)(C)C(=O)Oc1cccc(Nc2ncnc3ccccc23)c1	Marburg entry inh inconclusive, Cycloheximide cs 9.6
CCOP(=O)(OCC)C(NC(=O)c1cc([N+](=O)[O-])cc([N+](=O)[O-])c1)C(F)(F)F (stereo not given)	Vaccinia mCherry inconclusive
Cc1ccc(CNc2nc(C)cs2)cc1	Marburg entry inh inconclusive, Shiga inhibitor 75, Cycloheximide cs 40, Lassa entry inh inconclusive
CN(C)c1cccc2c1C(=O)c1ccccc1C2=O	Cycloheximide cs 13.3, Lassa entry inh inconclusive
COCCOC(=O)c1[nH]c2c(c1C)C(=O)CC(c1ccc(N(C)C)cc1)C2 (stereo not given)	Cycloheximide cs 14, Lassa entry inh inconclusive (no result: Vaccinia mCherry)
Cc1cccc(NC(=O)c2cc(NC(=O)c3ccco3)ccc2Cl)n1	Marburg entry inh inconclusive, Shiga inhibitor 21 (no result: Vaccinia mCherry)
CNC(=S)N(Cc1ccc(OC)cc1)C1CC(=O)N(c2ccc(Cl)cc2)C1=O (stereo not given)	none (no result: Marburg entry inh, Lassa entry inh)
COc1cccc(C2/C(=C(/O)c3cnn(-c4ccccc4)c3C)C(=O)C(=O)N2CCN(C)C)c1OC (stereo not given)	Marburg entry inh 1.1µM
Cc1ccccc1-c1coc2cc(O)ccc2c1=O	Marburg entry inh inconclusive
S=c1[nH]nc(-c2ccc(Cl)cc2Cl)n1-c1ccc2c(c1)OCCO2	Shiga inhibitor 46, Cycloheximide cs 21, Lassa entry inh inconclusive
Cc1ccc(-c2csc(N=C(N)N)n2)c(C)c1	Marburg entry inh inconclusive, Shiga inhibitor 37, Cycloheximide cs 36
O=C(COc1ccc(F)cc1)N1CCC(Cc2ccccc2)CC1	Cycloheximide cs 14 (no result: Vaccinia mCherry, Marburg entry inh, Vaccinia Venus, Lassa entry inh)
OC(CCN1CCCCC1)(c1ccccc1)C1CCCCC1 (stereo not given)	Marburg entry inh 5µM (no result: Lassa entry inh)
COC(=O)C(=Cc1ccc(-c2ccsc2C(=O)OC)o1)C(=O)OC	Shiga inhibitor 45, Cycloheximide cs 38
CCOC(=O)c1cc(C(=O)OCC)c(=O)[nH]c1SCc1ccccc1	none (no result: Vaccinia mCherry, Marburg entry inh, Shiga inhibitor, Vaccinia Venus, Lassa entry inh)
Fc1ccccc1CSc1nc2ccccc2[nH]1	Marburg entry inh inconclusive, Shiga inhibitor 86, Cycloheximide cs 54, Lassa entry inh inconclusive
Cc1ccc2nc(N(CCCN(C)C)C(=O)c3ccc4ncsc4c3)sc2c1	Marburg entry inh inconclusive, Shiga inhibitor 89.0, Cycloheximide cs 40.6, Lassa entry inh inconclusive
FC(F)C(F)(F)c1cc(-c2ccc(Cl)cc2)n[nH]1	Shiga inhibitor 46, Cycloheximide cs 31
Cc1c(Cl)cccc1NC(=O)CCC(=O)NNC(=O)c1ccccc1	none
COc1ccccc1N1CCN(c2cc(C)nc3nncn23)CC1	none (no result: Shiga inhibitor, Cycloheximide cs)
COc1cc2c(=O)n(CCC(=O)NCC3CCCO3)c(=O)n(CC(=O)Nc3c(C)cccc3C)c2cc1OC (stereo not given)	none (no result: Shiga inhibitor, Cycloheximide cs)
Cc1ccc(CNC(=O)CCC2CCCN(Cc3cccc4ncccc34)C2)o1 (stereo not given)	Cycloheximide cs 11, Lassa entry inh inconclusive
O=C(CSC(=S)N1CCCCC1)N1N=CCC1c1ccccc1 (stereo not given)	Shiga inhibitor 163.0, Cycloheximide cs 70.9 (no result: Vaccinia mCherry, Vaccinia Venus)
C=C1CCN(C(CC(C)C)C(=O)Nc2nc3ccc(Cl)cc3s2)S(=O)(=O)c2ccccc21 (stereo not given)	none (no result: Vaccinia mCherry, Marburg entry inh, Vaccinia Venus, Lassa entry inh)
CCNC1=C(Cl)C(=O)c2ccccc2C1=O	Vaccinia Venus inconclusive (no result: Vaccinia mCherry)
CCCCn1c(/C=N/Nc2nc3ccccc3[nH]2)nc2ccccc21	Vaccinia mCherry inconclusive, Marburg entry inh inconclusive, Vaccinia Venus 11µM, Lassa entry inh inconclusive
COc1ccc(C2SCC(=O)N2c2nc3ccccc3s2)cc1 (stereo not given)	Shiga inhibitor 111, Cycloheximide cs 42 (no result: Vaccinia mCherry, Marburg entry inh, Vaccinia Venus, Lassa entry inh)
CC(C)c1ccc2c(c1)C(c1cccs1)=NNC(c1ccncc1)=N2	Shiga inhibitor 76, Cycloheximide cs 22 (no result: Vaccinia mCherry, Marburg entry inh, Vaccinia Venus, Lassa entry inh)
CN(C)c1ccnc(Oc2ccccc2)c1C#N	none
NC(=O)c1ccccc1NC(=O)/C=C/c1ccc(Cl)cc1	Marburg entry inh inconclusive, Shiga inhibitor 90, Cycloheximide cs 48
CCS(=O)(=O)c1ncc(Cl)c(C(=O)N(Cc2ccccc2)c2ccc(OC)cc2)n1	Marburg entry inh inconclusive, Lassa entry inh inconclusive (no result: Shiga inhibitor, Cycloheximide cs)
COc1ccc(NC(C)C(=O)N/N=C/c2ccccc2OCc2cccc(Br)c2)cc1 (stereo not given)	Marburg entry inh inconclusive, Lassa entry inh 11µM
CCOC(=O)C1CCCN(Cc2cccc(Cl)c2)C1 (stereo not given)	none (no result: Vaccinia mCherry, Vaccinia Venus)
COc1cc(/C=N/NC(=O)c2cc(-c3ccc4c(c3)OCO4)n[nH]2)ccc1O	Vaccinia mCherry inconclusive, Cycloheximide cs 16
O=C(COC(=O)Cn1cnc2ccccc21)Nc1ccc2c(c1)C(=O)c1ccccc1C2=O	Marburg entry inh inconclusive, Shiga inhibitor 18, Cycloheximide cs 67 (no result: Vaccinia mCherry, Vaccinia Venus)
CCCCC(=O)Nc1ccc2c(c1)nc(CN1CCN(C(=O)OCC)CC1)n2C	none (no result: Vaccinia mCherry, Marburg entry inh, Vaccinia Venus, Lassa entry inh)
Cc1cccc(CNC(=O)c2cnn(-c3nccc(-c4ccccc4C(F)(F)F)n3)c2C)n1	none (no result: Marburg entry inh, Shiga inhibitor, Cycloheximide cs, Lassa entry inh)
C=CCn1cccc(C(=O)Nc2ccc(OC)c(Cl)c2)c1=O	Shiga inhibitor 54.1, Cycloheximide cs 24.1
COc1ccc(S(=O)(=O)NNS(=O)(=O)c2ccc(OC)c(OC)c2)cc1OC	none (no result: Marburg entry inh, Shiga inhibitor, Cycloheximide cs, Lassa entry inh)
COc1ccc(-c2csc(N=C(N)N)n2)cc1	Vaccinia mCherry inconclusive, Shiga inhibitor 68, Cycloheximide cs 25
Cc1ccc(S(=O)(=O)NN2C(=O)/C(=C/c3cccn3C)SC2=S)cc1	none (no result: Vaccinia mCherry, Vaccinia Venus)
COc1ccc(-c2cc(C(=O)Nc3c(C)n(C)n(-c4ccccc4)c3=O)no2)cc1OC	none
C=CCn1cccc(C(=O)Nc2cc(OC)c(OC)c(OC)c2)c1=O	Marburg entry inh inconclusive
